An excerpt weighted towards active compounds, which were near 19% of everything screened.
HT1080-NT tox = kills 2HG-producing HT-1080-NT fibrosarcoma cells. Potency, µM (doses to about 46.1 µM), hits mostly cytotoxic. HT-1080-NT fibrosarcoma viability, CellTiter-Glo ATP luminescence, 48 h. actives 1.6% (n = 360,000);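 further: NT is the 2HG producing partner of a matched IDH1 knockdown line; nearly all actives have a fitted effect of over 55% in size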
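Toxicity toward the 2HG-producing NT line was scored as %Activity, normalised to DMSO and no-cell wells, from CellTiter-Glo luminescence after 48 hours' treatment.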
TDP1 cell noCPT = qHTS for Inhibitors of human tyrosyl-DNA phosphodiesterase 1 (TDP1): qHTS in cells in absence of CPT. DT40 Tdp1-/- hTDP1 cells, no CPT, ATP luminescence, 48 h. Potency, µM (highest dose often 46.2 µM), actives largely listed as inhibitors. actives 15% (n = 420,000). AID 686978, 2013; further: nearly all actives have a fitted effect of over 55% in size
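No-CPT arm: Tdp1-/-;hTDP1 DT40 cells (400/well) plus compounds, incubated ≥48 hr at 37 °C. Readout CellTiter-Glo luminescence.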
TDP1 cell CPT = DT40-hTDP1 cell growth loss with CPT; chicken DT40 Tdp1-/-;hTDP1 cells + 20 nM CPT, ATP luminescence, 48 h; Potency, µM (titrated, usually from 46.2 µM), actives largely listed as inhibitors; actives 12% (n = 420,000); further: nearly all actives have a fitted effect of over 55% in size
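Chicken DT40 Tdp1-/- cells complemented with human TDP1, 400 cells/well, exposed to compounds plus 20 nM camptothecin for at least 48 h at 37 C; viability read as ATP content by CellTiter-Glo luminescence.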
IL1B secr inh = inhibitors of inflammasome signaling (IL-1 beta secretion); THP-1 LPS/ATP IL-1B secretion, AlphaLISA, 16 h; active compounds read low; activity change, % at 57.5 µM; actives 4.7% (n = 360,000); in the data active means activity change below about -50%; inconclusive means mostly about -30% to -49%
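Secreted IL-1B measured by AlphaLISA bead assay after 16 h compound exposure of THP-1 cells; compounds (final up to 57.5 uM) added 1 h before LPS (250 ng/mL) and ATP (1.25 mM) stimulation; lower signal means less secretion.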
HT1080 IDH1KD tx = kills HT-1080 cells with IDH1 knockdown. HT-1080 IDH1 knockdown viability, ATP luminescence, 48 h. Potency, µM (top dose mostly 46.1 µM), actives largely listed as cytotoxic. actives 2% (n = 360,000). AID 686971
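Knockdown cells (IDH1KD HT-1080) received compounds 2 h after plating at 750 cells/well and were kept 48 h at 37 °C in 5% FBS RPMI. A CellTiter-Glo luminescence read gave % activity for curve fitting.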
Each line names hits and unclear results; the compound was inactive in the other large screens. Unless noted, the call rests on the fitted dose curve; in most records, active means well fitted curve in the direction sought with a large enough effect; inconclusive means small, poorly fitted or top-dose-only effect, or another doubt; inactive means no such curve, though single readings can be large; an effect the other way counts as inactive or inconclusive.

O=C(NNC(=O)c1ccccc1F)c1ccc(NS(=O)(=O)c2ccc(F)cc2)cc1	none
COc1ccc(N2CCN(CCCNC(=O)c3ccc4nc(CCc5ccccc5)oc4c3)CC2)cc1	TDP1 cell noCPT 16.4µM, TDP1 cell CPT 14.6µM (no result: HT1080-NT tox, IL1B secr inh, HT1080 IDH1KD tx)
COc1ccc(C(=O)c2cn(Cc3ccccc3)c3ccccc3c2=O)cc1OC	TDP1 cell noCPT inconclusive, TDP1 cell CPT 20.6µM (no result: HT1080-NT tox, IL1B secr inh, HT1080 IDH1KD tx)
COC(=O)c1cccc(Nc2cc(C)nc(-c3ccccc3O)n2)c1	TDP1 cell noCPT 16µM, TDP1 cell CPT inconclusive, HT1080 IDH1KD tx inconclusive
CCc1nnc(NC(=O)c2ccc3ncsc3c2)s1	none
Cc1ccc(-n2c(C)cc(/C=N/NC(N)=S)c2C)cc1	TDP1 cell noCPT 3.7µM, TDP1 cell CPT 3.7µM
C=CCC[C@@H](Cc1ccc(F)cc1)C(=O)OC[C@H](Cc1c[nH]c2ccccc12)NC(=O)[C@H](CC=C)CC(=O)NCCO	TDP1 cell noCPT inconclusive, TDP1 cell CPT inconclusive, IL1B secr inh -57.2
Nc1sccc1C(=O)NCc1ccccc1	TDP1 cell noCPT 15µM
Brc1ccc2nc(C3CCCCC3)c(Cc3ccsc3)n2c1	TDP1 cell noCPT 16µM, TDP1 cell CPT 21µM, HT1080 IDH1KD tx inconclusive
NC(Cc1ccc(Cl)cc1)c1csc(Nc2cc(Oc3ccccc3)ncn2)n1 (stereo unspecified)	HT1080-NT tox 18.4µM, TDP1 cell noCPT inconclusive, IL1B secr inh -68.9, HT1080 IDH1KD tx 18.4µM
Cc1c(C(=O)N(Cc2ccc(Cl)cc2)CC2CCCO2)oc2ccc(F)cc12 (stereo unspecified)	TDP1 cell noCPT 15µM, TDP1 cell CPT inconclusive (no result: HT1080-NT tox, IL1B secr inh, HT1080 IDH1KD tx)
O=C(CCCOc1ccc(Cl)cc1Cl)N/N=C/c1ccccc1O	HT1080-NT tox inconclusive, TDP1 cell noCPT 5.17µM, TDP1 cell CPT 5.17µM, HT1080 IDH1KD tx inconclusive
CCOc1ccc(C[C@H]2NC(=O)CCSSC[C@@H](C(=O)N3CCC[C@H]3C(=O)N[C@@H](CCCN)C(=O)NCC(N)=O)NC(=O)[C@H](CC(N)=O)NC(=O)[C@H]([C@@H](C)O)NC(=O)[C@H]([C@@H](C)CC)NC2=O)cc1	none (no result: HT1080-NT tox, IL1B secr inh, HT1080 IDH1KD tx)
CN(CC(=O)O)c1ccc(C=O)cc1	none (no result: HT1080-NT tox, IL1B secr inh, HT1080 IDH1KD tx)
COc1ccccc1C(CNC(=O)COc1cc(C)ccc1Cl)N1CCCC1 (stereo unspecified)	TDP1 cell noCPT inconclusive, TDP1 cell CPT inconclusive, IL1B secr inh -64
CCOC1(OCC)OC(c2ccccc2)=C(C#N)C(C=Cc2ccccc2)C1(OCC)OCC (stereo unspecified)	TDP1 cell noCPT 21µM, TDP1 cell CPT inconclusive
CCn1c(NC(C)=O)c(-c2ccccc2Cl)c(=O)c2ccccc21	none
O=C(CSc1nnc(NC2CCCCC2)s1)N1CCOCC1	none
O=C(c1cnn2c(C(F)F)cc(-c3ccccc3)nc12)N1CCc2ccccc21	TDP1 cell noCPT inconclusive, TDP1 cell CPT 18µM
O=C(NCCCc1ccccc1)c1ccc([N+](=O)[O-])cc1Cl	TDP1 cell noCPT inconclusive
CN(C(=O)COC(=O)c1cc(NS(=O)(=O)c2cc([N+](=O)[O-])ccc2Cl)ccc1O)C1CCCCC1	IL1B secr inh -80.8
CC(=O)Nc1ccc(S(=O)(=O)NC(C)C(=O)OCC(=O)Nc2ccc(F)cc2Cl)cc1 (stereo unspecified)	none
CCOC(=O)C1(C)CCCN(C(=O)c2cccc(C#N)c2)C1 (stereo unspecified)	none
O=C(CN1C(=O)C2CCCCC2C1=O)Nc1nc(-c2ccccn2)cs1 (stereo unspecified)	HT1080-NT tox inconclusive, TDP1 cell noCPT 10µM, TDP1 cell CPT 12µM, HT1080 IDH1KD tx inconclusive
COC(=O)c1cncn1Cc1ccccc1	none
CCOC(=O)[C@]12CCC=C1N(Cc1ccccc1)C(=O)[C@H](CC(=O)NCc1ccc(C)o1)C2	none
FC(F)(F)c1ccccc1Cc1c(-c2ccccc2)nc2ccc(Br)cn12	TDP1 cell noCPT inconclusive, TDP1 cell CPT inconclusive
CCc1ccc(C(=O)CC2(O)C(=O)N(Cc3ccc(C)cc3)c3ccccc32)cc1 (stereo unspecified)	TDP1 cell noCPT 2.6µM, TDP1 cell CPT 4.6µM (no result: HT1080-NT tox, IL1B secr inh, HT1080 IDH1KD tx)
CN(CC(=O)Nc1cccc(F)c1)C(=O)c1cc(-c2cccs2)nn1-c1ccccc1	TDP1 cell noCPT 16µM, TDP1 cell CPT inconclusive
NS(=O)(=O)c1ccc(CCNCc2cc(Br)ccc2OCc2ccccc2)cc1	TDP1 cell noCPT 12µM, TDP1 cell CPT 15µM, IL1B secr inh -54
